Laboratory results published in PubChem BioAssay (NCATS).
Results filed as inconclusive are left out. Entries that show only a call come without a potency. Calls of active or inactive are those of the source. The call rests on the fitted dose curve; in most records, active means well fitted activation curve with a large enough effect; inconclusive means small, poorly fitted or top-dose-only effect; inactive means flat fitted curve, though single readings scatter.

Experiment: Validation screen for small molecules that induce DNA re-replication in MCF 10A normal breast cells (AID 463097); further: nearly all actives have a fitted effect of over 60% in size
Conditions: MCF 10A cells, DNA re-replication phenotype imaging; series mostly up to 46.1 µM
Description: NIH Molecular Libraries Probe Production Network [MLPCN]
NIH Chemical Genomics Center [NCGC]
Assay Provider: Melvin DePamphilis, NICHD, NIH
Eukaryotic cells normally restrict genome duplication to once per cell division. When this process is aberrant, DNA re-replication occurs when cells reinitiate DNA replication before the first round of replication is complete. DNA re-replication induces the DNA damage response, arrests cell proliferation, and triggers apoptosis. The cell cycle components cyclin A, Cdt-1, Cdc6 and geminin are critical regulators of this process and their misregulation results in DNA re-replication in normal and cancer cells. To identify compounds that induce re-replication in normal cells, an image-based assay was used to measure DNA content of nuclei, as detected by the fluorescent DNA binding dye, Hoechst. Cell nuclei were imaged by a fluorescence scanning plate imager and compounds that induce DNA re-replication were identified by the increase of nuclei with elevated fluorescence intensity.
For screening, 250 cells in 5 uL/well were dispensed into black clear 1536-well plates (Aurora) using a solenoid-based dispenser. Following transfer of 23 nL compound or DMSO vehicle by a pin tool, the plates were incubated 48 hr at 37 C and 5% CO2. After addition of 1 uL/well Hoescht stain, the plates were incubated 40 min at 37 C, 5% CO2 and total intensity of fluorescent objects (nuclei) were enumerated by an Acumen Explorer Ex3 (TTP LabTech) fluorescence scanning plate imager (405 nm excitation, 500-530 nm emission).
Keywords: NIH Roadmap, MLPCN, MLI, MLSMR, qHTS, NCGC, DNA replication, cancer
Potency means the concentration at half of the fitted maximal effect.

Row | Compound | Potency
1 | O=Nc1c(-c2c(O)[nH]c3cc(Br)ccc23)[nH]c2ccccc12 | inactive
2 | C[C@@H](N)C1CCC(C(=O)Nc2ccncc2)CC1 (stereo partly drawn) | inactive
3 | O=C(c1ccccc1)c1ccc2n1CCC2C(=O)O (stereo not drawn) | inactive
4 | NCCCCNCCCN | inactive
5 | COc1ccccc1N1CCN(CCN(C(=O)C2CCCCC2)c2ccccn2)CC1 | inactive
6 | O=c1c(O)c(-c2ccc(O)cc2O)oc2cc(O)cc(O)c12 | inactive
7 | CN(C)CCCC1(c2ccc(F)cc2)OCc2cc(C#N)ccc21 (stereo not drawn) | inactive
8 | O=C(CCc1ccc(O)cc1)c1c(O)cc(O)cc1O | inactive
9 | Cc1cccc(C#Cc2ccccc2)n1 | inactive
10 | COc1cc2nc(N3CCN(C(=O)C4CCCO4)CC3)nc(N)c2cc1OC (stereo not drawn) | inactive
11 | COc1ccc2cc([C@H](C)C(=O)O)ccc2c1 | inactive
12 | Cc1nc2n(c(=O)c1CCN1CCC(c3noc4cc(F)ccc34)CC1)CCCC2 | inactive
13 | CC(=O)O[C@H]1C(=O)[C@@]2(C)C([C@H](OC(=O)c3ccccc3)[C@]3(O)C[C@H](OC(=O)[C@H](O)[C@@H](NC(=O)c4ccccc4)c4ccccc4)C(C)=C1C3(C)C)[C@]1(OC(C)=O)CO[C@@H]1C[C@@H]2O (stereo partly drawn) | 0.0224 µM (active)
14 | O=C(NCC1CCCCN1)c1cc(OCC(F)(F)F)ccc1OCC(F)(F)F (stereo not drawn) | inactive
15 | O=C1c2ccccc2-c2n[nH]c3cccc1c23 | inactive
16 | O=c1ccc2ccc(O)c(O)c2o1 | inactive
17 | CNC[C@H](O)c1ccc(O)c(O)c1 | inactive
18 | Nc1nc(OCc2ccccc2)c2[nH]cnc2n1 | inactive
19 | NNc1nncc2ccccc12 | inactive
20 | Cc1c(OCC(F)(F)F)ccnc1CS(=O)c1nc2ccccc2[nH]1 (stereo not drawn) | inactive
21 | O=c1c(O)c(-c2cc(O)c(O)c(O)c2)oc2cc(O)cc(O)c12 | inactive
22 | CC1(C)NC(=O)N(c2ccc([N+](=O)[O-])c(C(F)(F)F)c2)C1=O | inactive
23 | CC(C)c1ccc2c(c1)c(SC(C)(C)C)c(CC(C)(C)C(=O)O)n2Cc1ccc(Cl)cc1 | 10 µM (active)
